# In the library only some 2.9% were active in any assay of this set; here they are far more common.
# PLCb3 inh = PLC-beta3 (human) inhibition, primary screen. Q01970. Purified PLC-beta3, fluorogenic substrate, fluorescence. inhibition, % at 12.2 µM. hit rate 0.18% among 370,000. AID 720704; in the data active = inhibition above about 11%;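 note: 0% = median of compound wells on plate and 100% = full blocker control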
# PLC-gamma1 inh = inhibitors of human phospholipase C gamma1. purified PLC-gamma1, fluorogenic substrate, fluorescence. inhibition, % at 12.2 µM. AID 720700. P19174. hit rate 0.84% among 370,000; in the data active = inhibition above about 9.5%
# proKLK7 act = activates the human kallikrein-7 zymogen; AID 652039; purified proKLK7, EDANS-DABCYL substrate fluorescence; 100% is mature enzyme control, 0% vehicle; P49862; hit rate 0.9% among 370,000; activation, % at 7 µM;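 active = activation above the mean of all tested compounds plus 3 SD, computed per campaign excluding outliers beyond control limits, cut at about 13% in these data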
# ADAM17 inh = inhibits human ADAM17 | inhibition, % at 6.95 µM | hit rate 0.83% among 370,000 | recombinant ADAM17, EDANS/DABCYL FRET peptide cleavage;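 active = inhibition above the mean of compounds lying between control limits plus 3 SD, set per campaign, cut at about 8.5% in these data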;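 note: 0% = DMSO-only wells as the low control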
# ADAM10 inh = inhibitors of human ADAM10 | O14672 | recombinant ADAM10, EDANS/DABCYL FRET peptide cleavage, 3 h | inhibition, % at 7 µM | hit rate 0.62% among 370,000 | AID 720582;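 active = inhibition above a per-campaign cutoff equal to the mean of compounds falling between control-based bounds plus 3 SD, cut at about 20% in these data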;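 note: 0% = DMSO wells while the 100% control is not disclosed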
# proKLK7 act conf = confirmation of human kallikrein-7 zymogen activators; AID 686949; purified proKLK7, EDANS-DABCYL substrate fluorescence; scaled: vehicle 0, mature enzyme 100; shares compounds with proKLK7 act; hit rate 68% among 3,200; activation, % at 7 µM;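 active = activation, as change over the incubation, above the mean of all tested compounds plus 3 SD, cut at about 13% in these data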
# EDANS interfere = counter-screen for kallikrein-7 activators: EDANS-DABCYL optical interference | AID 686952 | EDANS-DABCYL substrate fluorescence interference, no enzyme, 4 h; solvent 0%, active enzyme control 100% | hit rate 80% among 3,200 | activation, % at 7 µM | shares compounds with proKLK7 act;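 active = activation above the all-compound mean plus 3 SD, ignoring values outside control-based bounds, cut at about 4.8% in these data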;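 note: value is the 4 h activation minus the activation read at time zero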
# ADAM10 confirm = human ADAM10 inhibition, confirmation | hit rate 1% among 2,100 | inhibition, % at 6.95 µM | AID 743208 | shares compounds with ADAM10 inh | ADAM10 QFRET peptide cleavage, EDANS fluorescence;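 active = inhibition above about 20% chosen separately for each screening run, limit read from the data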;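 note: 0% = DMSO wells and 100% = marimastat wells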
# ADAM17 ctr = counter-screen for ADAM10 exosite inhibitors: inhibitors of human ADAM17. shares compounds with ADAM10 inh. AID 743214. hit rate 0.5% among 2,100. inhibition, % at 6.95 µM. ADAM17 QFRET peptide cleavage, EDANS fluorescence;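 active = mean triplicate inhibition above the solvent-only control wells' mean plus 3 SD, cut at about 12% in these data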;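 note: 0% = DMSO wells and 100% = marimastat wells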
# ADAM10 ctr = ADAM10 inhibition, counter-screen for ADAM17 exosite hits; AID 743256; shares compounds with ADAM17 inh; hit rate 47% among 2,900; recombinant ADAM10, EDANS/DABCYL FRET peptide cleavage, 3 h; inhibition, % at 6.95 µM;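 active = mean inhibition over the triplicate runs exceeds the activity threshold set in the earlier primary screen, cut at about 20% in these data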;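 note: 0% = DMSO wells and 100% = marimastat wells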
# ADAM17 confirm = human ADAM17 inhibition, confirmation. shares compounds with ADAM17 inh. recombinant ADAM17, EDANS/DABCYL QFRET peptide cleavage. inhibition, % at 6.95 µM. hit rate 65% among 2,900;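 active = mean inhibition across replicates above the hit cutoff set in the primary screen, cut at about 8.5% in these data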;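 note: 0% = DMSO wells and 100% = marimastat wells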
# * marks the source's active call; other numbers are inactive results; . = no result given; ! = a repeat was not active.
SMILES,PLCb3 inh,PLC-gamma1 inh,proKLK7 act,ADAM17 inh,ADAM10 inh,ADAM10 confirm,ADAM17 ctr,others
O=C(NCCc1ccccn1)c1ccc2c(c1)ncn2C1CCCCC1,1,1,0,-2,-3,.,.,
O=[N+]([O-])c1cc(S(=O)(=O)Nc2ccccc2)ccc1N1CCN(c2ccccc2)CC1,1,6,0,11*,24*,11,3,ADAM10 ctr=38*;ADAM17 confirm=21*
Oc1ccc(Cl)cc1-c1cc(-c2cccc(Br)c2)n[nH]1,3,7,0,10*,25*,13,4,ADAM10 ctr=31*;ADAM17 confirm=17*
C=CCc1cccc(CNc2nc3ccccc3n2C)c1O,-4,2,0,11*,20*,3,1,ADAM10 ctr=32*;ADAM17 confirm=17*
Cc1ccc(CNC(=O)OC(C)(C)C)c(/C=C/S(=O)(=O)NCCc2ccccc2)c1,-5,2,0,-2,-5,.,.,
O=C(Nc1nc(-c2ccccc2)cs1)c1ccc(S(=O)(=O)N2CCc3ccccc32)cc1,-59,-38,14*,9.7*,13,.,.,proKLK7 act conf=0;EDANS interfere=-2;ADAM10 ctr=10;ADAM17 confirm=9.7*
O=C(NCCNC(=O)c1cc(OCC(F)(F)F)ccc1OCC(F)(F)F)Nc1cccc(C(F)(F)F)c1,-1,2,0,12*,37*,1,0,ADAM10 ctr=24*;ADAM17 confirm=14*
COc1ccccc1/C(C)=N/Oc1cc(N)cc([N+](=O)[O-])c1,-11,3,0,15*,27*,4,2,ADAM10 ctr=14;ADAM17 confirm=9.8*
COc1ccc(C(C(=O)NC2CCCCC2)N(C(=O)c2sc(C)nc2C)c2ccccc2C)cc1 (stereo not given),9,9.9*,1,9.6*,20*,2,0,ADAM10 ctr=3;ADAM17 confirm=4
CCN(CCS(=O)(=O)c1ccc(Br)cc1)Cc1nc2ccccc2c(=O)[nH]1,-11,-5,-1,0,-6,.,.,
O=C(COC(=O)C12CC3CC(CC(C3)C1)C2)Nc1ccc(OC(F)F)cc1,3,6,0,15*,27*,4,1,ADAM10 ctr=24*;ADAM17 confirm=12*
C[C@H](CO)N1C[C@H](C)[C@H](CN(C)S(=O)(=O)c2cccs2)Oc2ccc(NC(=O)Nc3ccc4c(c3)OCO4)cc2CC1=O,2,7,0,13*,27*,2,0,ADAM10 ctr=16;ADAM17 confirm=14*
O=C(N/N=C/c1cccc2cccnc12)c1ccccc1O,-16,-8,1,0,0,.,.,
O=C(NCc1ccco1)C(c1cccs1)N(C(=O)C1COc2ccccc2O1)c1cccc(O)c1 (stereo not given),3,4,0,2,14,.,.,
CCO[C@@H]1OC(C(=O)N2CCCCCCC2)=C[C@H](c2ccc(C(F)(F)F)cc2)[C@H]1CCCO,4,7,-1,3,8,.,.,
Cc1onc(-c2c(Cl)cccc2Cl)c1C(=O)N[C@@H]1C(=O)N2[C@@H]1SC(C)(C)[C@@H]2C(=O)O,7,7,0,9.6*!,21*!,0,0,ADAM10 ctr=1;ADAM17 confirm=3
COc1ccc(NC(=S)Nc2nc(CC(=O)Nc3ccccc3OC)cs2)cc1,1,4,0,9.3*,24*,8,2,ADAM10 ctr=17;ADAM17 confirm=14*
C[C@@]12C(=O)Nc3cc(F)c(F)cc3C(=O)N1[C@H]1c3ccccc3OC[C@@H]1[C@@H]2c1ccccc1,1,1,0,10*,21*,7,4,
CCC(C)[C@H](NC(=O)[C@@H]1CSC2c3ccccc3C(=O)N21)C(=O)NCC1CCCO1 (stereo not given in full),-3,4,0,12*,1,.,.,ADAM10 ctr=7;ADAM17 confirm=3
O=C(CSc1ccc2nnc(CCNC(=O)c3ccccc3)n2n1)NCc1ccco1,-3,-1,0,-1,-1,.,.,
CC1CCCCC1C(=O)N1CCC(Oc2cccnc2)CC1 (stereo not given),2,1,-1,-5,-5,.,.,
Cc1[nH][nH]c(=O)c1C(c1ccc(-c2ccc(C(=O)O)cc2)o1)c1c(C)[nH][nH]c1=O,-3,-2,0,-5,-24,.,.,
CCNC(=S)NNC(=O)c1ccccc1Cl,2,1,0,3,4,.,.,
O=C(CN(Cc1cccs1)S(=O)(=O)c1ccc(S(=O)(=O)NC2CCCCC2)cc1)Nc1ccccc1,5,8,1,17*,36*,11,3,ADAM10 ctr=50*;ADAM17 confirm=25*
O=C(/C=C/c1ccc(Cl)cc1Cl)NCCSc1ccccc1,3,4,0,11*,25*,6,2,ADAM10 ctr=23*;ADAM17 confirm=17*
SMILES,PLCb3 inh,PLC-gamma1 inh,proKLK7 act,ADAM17 inh,ADAM10 inh,ADAM10 confirm,ADAM17 ctr,others
CCCCc1c(-c2ccccc2OC)ncn1Cc1ccccc1F,-3,-2,1,2,-3,.,.,
C=C(C)COc1ccc(-c2n[nH]c(C)c2Oc2ccccc2OC)c(O)c1,1,1,-1,12*,26*,11,3,ADAM10 ctr=41*;ADAM17 confirm=20*
Cc1cc(C)n(Cc2ccc(NC(=O)c3ccc(COc4ccccc4Br)cc3)cc2)n1,-7,-2,-1,11*,29*,10,4,ADAM10 ctr=17;ADAM17 confirm=12*
Cc1ccc(Cl)cc1NC(=S)NCCCSC1CCCCC1,-6,1,1,2,22*,2,1,
COC(=O)C[C@H]1CC[C@@H]2[C@H](COc3ccc(NC(=O)c4cnccn4)cc3C(=O)N2C)O1,1,1,1,-1,0,.,.,
Cc1cccc(NC(=S)NC2CC3CCCC(C2)N3Cc2ccccc2)c1C (stereo not given),1,0,0,0,-6,.,.,
CC(C)C1C(=O)N(Cc2cn(CCC3OCCO3)nn2)CCS(=O)(=O)N1Cc1ccc(-c2ccc(F)cc2Cl)cc1 (stereo not given),2,4,0,10*,24*,6,2,ADAM10 ctr=33*;ADAM17 confirm=17*
Cc1ccc2nc3n(c(=O)c2c1)-c1ccc(Cl)cc1C(=O)NC3CC(C)C (stereo not given),-5,1,-1,-5,-19,.,.,
CCCCCn1c(=NC(=O)c2cccnc2)c(C#N)cc2c(=O)n3cccc(C)c3nc21,-133,-86,-12,-140,-436,.,.,
